Results from PubChem BioAssay (Tox21).
“And” between values parts separate entries of the source, which are not always exact repeats. Equal entries are not always repeated. Records with an inconclusive call do not appear. Where a call stands in place of a potency, no number is given. Some compounds were tested as several samples or in several runs, with calls that do not always agree. The source made the active and inactive calls. Unless noted, the call rests on the fitted dose curve.

How the values were obtained:
[1] = Nuclear factor erythroid 2-related factor 2/antioxidant responsive element (Nrf2/ARE) small molecule agonists: qHTS cell viability counter screen in human keratinocytes (AID 1919968; active means well fitted curve in the direction sought with a large enough effect in the repeat runs; an effect the other way counts as inactive or inconclusive; further: nearly all actives have a fitted effect of over 55% in size)
How it was run: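 HaCaT ARE reporter line, 1,500 cells/well; 5 h settle, 37 C/5% CO2; cpd in DMSO pinned; 23 h exposure; CellTiter-Fluor, 1 h; fluorescence.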

[2] = Nuclear factor erythroid 2-related factor 2/antioxidant responsive element (Nrf2/ARE) small molecule agonists: luciferase reporter gene qHTS assay in human keratinocytes (AID 1919969); further: nearly all actives have a fitted effect of over 35% in size; further: potency means the concentration at half of the fitted maximal effect
[3] = molecular target: Gonadotropin-releasing hormone receptor (Homo sapiens) (UniProt P30968); assay: Human gonadotropin-releasing hormone receptor (GnRHR) small molecule agonists, calcium flux assay in GnRHR-HEK293 cells (AID 1920063); further: nearly all actives have a fitted effect of over 35% in size
Chain of Gonadotropin-releasing hormone receptor (Homo sapiens) (P30968 whole entry, looked up): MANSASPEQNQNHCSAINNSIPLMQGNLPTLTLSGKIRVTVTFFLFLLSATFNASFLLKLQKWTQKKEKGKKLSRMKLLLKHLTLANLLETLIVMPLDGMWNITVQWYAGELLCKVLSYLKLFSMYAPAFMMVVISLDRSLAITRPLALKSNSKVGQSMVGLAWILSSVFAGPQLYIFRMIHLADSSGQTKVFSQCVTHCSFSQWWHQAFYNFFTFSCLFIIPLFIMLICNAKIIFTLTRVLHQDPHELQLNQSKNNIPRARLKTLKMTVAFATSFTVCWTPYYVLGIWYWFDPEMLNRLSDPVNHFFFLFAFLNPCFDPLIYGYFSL
How it was run: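 GnRHR-HEK293, 1500 cells/well, 18 h 37 C/5% CO2; Ca dye 1 h 37 C; cpd pinned (DMSO), agonist mode; kinetic FL 480/540, 3 min, 1 s reads; 15 conc, n=3.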

[4] = molecular target: KiSS-1 receptor (Homo sapiens) (UniProt Q969F8); assay: Human kisspeptin (KISS1R) small molecule agonists, calcium flux assay in KISS1R-HEK293 cells (AID 1920064; active means well fitted curve in the direction sought with a large enough effect in the repeat runs; an effect the other way counts as inactive or inconclusive)
Chain of KiSS-1 receptor (Homo sapiens) (Q969F8 whole entry, looked up): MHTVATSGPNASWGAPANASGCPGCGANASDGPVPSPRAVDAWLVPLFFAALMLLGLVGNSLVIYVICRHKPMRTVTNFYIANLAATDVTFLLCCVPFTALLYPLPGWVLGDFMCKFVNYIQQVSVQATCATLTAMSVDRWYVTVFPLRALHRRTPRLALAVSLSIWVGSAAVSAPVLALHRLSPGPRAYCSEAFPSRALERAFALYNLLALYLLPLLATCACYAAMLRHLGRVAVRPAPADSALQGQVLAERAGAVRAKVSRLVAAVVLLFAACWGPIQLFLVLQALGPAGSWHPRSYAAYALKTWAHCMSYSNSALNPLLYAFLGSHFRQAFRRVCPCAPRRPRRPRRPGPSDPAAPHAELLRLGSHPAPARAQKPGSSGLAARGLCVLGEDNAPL
How it was run: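 Stable human KISS1R HEK293 line; 18 h plating, 37 C/5% CO2; calcium dye 1 h 37 C; compound pin transfer; kinetic fluorescence Ex/Em 480/540, 3 min.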

[5] = G protein-coupled receptor (GPCR) small molecule agonists, calcium flux assay: HEK293 wild type cell line counter screen (AID 1920065)
How it was run: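 Kinetic fluorescence at Ex/Em 480/540, recorded every second over 3 min, served as the read-out after compound addition. Each compound was tested at 15 concentrations in triplicate on cells pre-loaded with calcium dye for 1 h.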

[6] = p53 small molecule agonists, cell-based qHTS assay with human liver microsomes (AID 1963577);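 further: p53 response element beta-lactamase reporter cells with liver microsomes plus NADPH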
How it was run: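 With metabolic activation: human liver microsomes (0.5 mg/mL final) plus NADPH (0.5 mg/mL final) added alongside compounds to p53RE-bla cells; 16 h 37 C exposure; beta-lactamase read by LiveBLAzer fluorescence.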

[7] = p53 small molecule agonists, cell-based qHTS assay with rat liver microsomes (AID 1963578)
How it was run: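 Metabolic activation by rat liver microsomes and NADPH, each 0.5 mg/mL final, added right after compounds to p53RE-bla reporter cells (4,000/well, plated 5 h earlier). 16 h at 37 C, then LiveBLAzer substrate for 2 h at room temperature in the dark; fluorescence read-out.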

[8] = p53 small molecule agonists, cell-based qHTS assay with human liver microsomes: qHTS cell viability counter screen (AID 1963579); further: nearly all actives have a fitted effect of over 45% in size
How it was run: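 Metabolic activation used human liver microsomes and NADPH, both 0.5 mg/mL final, over 16 hours at 37 C on p53RE-bla cells (4,000/well). Cytotoxicity measured by CellTiter-Glo luminescence, 30 min at room temperature.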

[9] = p53 small molecule agonists, cell-based qHTS assay with rat liver microsomes: qHTS cell viability counter screen (AID 1963580); further: nearly all actives have a fitted effect of over 45% in size
How it was run: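 p53RE-bla HCT-116 cells (4,000/well) rested 5 h at 37 C, then given Tox21 compounds in DMSO with rat liver microsomes (0.5 mg/mL final) plus NADPH (0.5 mg/mL final) for 16 h at 37 C. Viability read by CellTiter-Glo luminescence after 30 min at room temperature.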

[10] = p53 small molecule agonists, cell-based qHTS assay: qHTS cell viability counter screen (AID 1963581); further: nearly all actives have a fitted effect of over 45% in size
How it was run: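 HCT-116 p53RE-bla cells, 4,000/well, plated 5 h before compound pin transfer; 16 h at 37 C; bla substrate 2 h RT; then CellTiter-Glo, 30 min RT, luminescence.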

[11] = p53 small molecule agonists, cell-based qHTS assay (AID 1963582; active means well fitted activation curve with a large enough effect in the signal ratio in the repeat runs, not every such curve was filed as active; the % refers to the signal ratio)
How it was run: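 Reporter line: p53RE-bla. Pre-incubation 5 h, 37 C, 5% CO2; compound (DMSO, pin tool) 16 h, 37 C; B/G FRET substrate 2 h RT; fluorescence intensity read.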

[12] = molecular target: 5-hydroxytryptamine receptor 2A (Homo sapiens) (UniProt P28223); assay: 5-hydroxytryptamine receptor 2A (HTR2A) small molecule antagonists, cell-based qHTS assay (AID 1963586); further: nearly all actives have a fitted effect of over 45% in size; further: potency means the concentration at half of the fitted maximal effect
Chain of 5-hydroxytryptamine receptor 2A (Homo sapiens) (P28223 whole entry, looked up): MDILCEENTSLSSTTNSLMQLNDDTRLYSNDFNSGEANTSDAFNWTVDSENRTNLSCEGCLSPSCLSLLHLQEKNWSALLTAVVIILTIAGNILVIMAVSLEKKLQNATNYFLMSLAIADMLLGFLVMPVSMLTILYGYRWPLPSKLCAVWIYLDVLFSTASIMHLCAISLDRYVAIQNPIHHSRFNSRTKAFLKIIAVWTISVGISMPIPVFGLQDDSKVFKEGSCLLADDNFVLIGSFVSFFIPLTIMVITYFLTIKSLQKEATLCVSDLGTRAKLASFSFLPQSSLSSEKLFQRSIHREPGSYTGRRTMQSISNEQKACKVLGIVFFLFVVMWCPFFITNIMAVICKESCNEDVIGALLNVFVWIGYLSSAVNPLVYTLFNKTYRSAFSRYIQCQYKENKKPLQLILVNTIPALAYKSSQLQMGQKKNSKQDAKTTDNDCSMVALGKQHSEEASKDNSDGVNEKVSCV
How it was run: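 Antagonist-mode intracellular calcium assay: DOI (4 nM) added after 5 min compound pre-incubation at room temperature to dye-loaded HTR2A-CHO cells. Fluorescence followed for 3 min, sampled every second.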

[13] = molecular target: 5-hydroxytryptamine receptor 2A (Homo sapiens) (UniProt P28223); assay: 5-hydroxytryptamine receptor 2A (HTR2A) small molecule agonists, cell-based qHTS assay (AID 1963587); further: nearly all actives have a fitted effect of over 30% in size; further: potency means the concentration at half of the fitted maximal effect
How it was run: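 HTR2A-CHO cells, plated 18 h at 37 C/5% CO2, dye-loaded 1 h at 37 C; compounds in DMSO added by pin tool (agonist mode). Intracellular calcium flux read as kinetic fluorescence on FDSS over 2 min at 1 s intervals.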

[14] = molecular target: Muscarinic acetylcholine receptor M1 (Homo sapiens) (UniProt P11229); assay: Cholinergic receptor muscarinic 1 (CHRM1) small molecule agonists, cell-based qHTS assay (AID 1963589); further: nearly all actives have a fitted effect of over 35% in size
Chain of Muscarinic acetylcholine receptor M1 (Homo sapiens) (P11229 whole entry, looked up): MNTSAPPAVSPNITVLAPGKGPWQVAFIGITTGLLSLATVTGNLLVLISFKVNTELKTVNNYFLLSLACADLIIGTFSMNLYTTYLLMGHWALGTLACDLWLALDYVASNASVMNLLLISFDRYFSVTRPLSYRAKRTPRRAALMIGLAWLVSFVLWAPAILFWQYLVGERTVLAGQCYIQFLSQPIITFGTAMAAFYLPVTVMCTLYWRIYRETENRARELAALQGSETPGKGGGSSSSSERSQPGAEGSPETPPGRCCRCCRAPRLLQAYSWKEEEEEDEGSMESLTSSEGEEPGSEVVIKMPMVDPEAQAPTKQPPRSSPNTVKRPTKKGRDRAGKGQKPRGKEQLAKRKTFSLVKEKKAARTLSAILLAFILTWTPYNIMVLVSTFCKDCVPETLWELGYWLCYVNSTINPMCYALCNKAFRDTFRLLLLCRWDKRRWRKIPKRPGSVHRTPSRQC
How it was run: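 Human M1 in stable CHO line; 18 h plating, 1 h dye load 37 C; cpd added (agonist mode); Ca2+ fluorescence kinetic read, 1 s intervals; 15 conc, 3 runs.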

[15] = cAMP Responsive Elements (CRE) small molecule agonists, cell-based qHTS assay (AID 1963590)
How it was run: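 HEK 293T CRE-bla, 2,000 cells/well, 18 h preincubation 37 C/5% CO2; cpds (DMSO) pinned, 3 h; LiveBLAzer B/G FRET substrate, 2 h RT.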

[16] = cAMP Responsive Elements (CRE) small molecule antagonists, cell-based qHTS assay (AID 1963591; active means well fitted inhibition curve with a large enough effect in the signal ratio in the repeat runs, not every such curve was filed as active; the % refers to the signal ratio)
How it was run: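 Beta-lactamase reporter read by FRET substrate (LiveBLAzer B/G) after 2 h at room temperature. CRE-bla HEK293T cells had received compound plus 0.25 uM (final) NKH477 for 3 h at 37 °C.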

[17] = molecular target: Beta-2 adrenergic receptor (Homo sapiens) (UniProt P07550); assay: Adrenergic beta2 receptor (ADRB2) small molecule antagonists, cell-based qHTS assay (AID 1963592); further: series mostly up to about 92 µM; nearly all actives have a fitted effect of over 50% in size
Chain of Beta-2 adrenergic receptor (Homo sapiens) (P07550 whole entry, looked up): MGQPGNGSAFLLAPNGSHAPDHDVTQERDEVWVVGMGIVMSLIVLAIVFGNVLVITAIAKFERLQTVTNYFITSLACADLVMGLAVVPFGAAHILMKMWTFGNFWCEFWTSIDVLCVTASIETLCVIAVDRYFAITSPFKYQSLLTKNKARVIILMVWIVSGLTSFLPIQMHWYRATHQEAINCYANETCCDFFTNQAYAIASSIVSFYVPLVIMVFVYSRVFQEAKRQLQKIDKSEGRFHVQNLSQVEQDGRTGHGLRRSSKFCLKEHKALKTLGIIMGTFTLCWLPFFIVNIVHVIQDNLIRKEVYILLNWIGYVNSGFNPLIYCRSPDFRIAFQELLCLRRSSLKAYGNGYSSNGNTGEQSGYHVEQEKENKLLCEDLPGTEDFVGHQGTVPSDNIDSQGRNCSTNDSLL
How it was run: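 Cells (CHO, stable ADRB2 overexpression) incubated 18-20hr at 37C; compounds added from DMSO; agonist mix (1nM isoproterenol, 100uM IBMX, 25uM Ro-20-1724) added; 0.5hr RT; d2-cAMP and anti-cAMP-cryptate added; 1hr RT; 665/615 nm read.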

[18] = molecular target: Beta-2 adrenergic receptor (Homo sapiens) (UniProt P07550); assay: Adrenergic beta2 receptor (ADRB2) small molecule agonists, cell-based qHTS assay (AID 1963593);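 further: CHO cells stably overexpressing human ADRB2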
How it was run: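 CHO cells stably over-expressing ADRB2 were plated overnight at 37C, then dosed with compounds plus a stimulation mix containing 100uM IBMX and 25uM Ro-20-1724 for 0.5hr at room temperature. cAMP was measured by HTRF competition, 1hr.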

[19] = molecular target: D(2) dopamine receptor (Homo sapiens) (UniProt P14416); assay: Dopamine D2 receptor (DRD2) small molecule agonists, cell-based qHTS assay (AID 1963594); further: nearly all actives have a fitted effect of over 35% in size
Chain of D(2) dopamine receptor (Homo sapiens) (P14416 whole entry, looked up): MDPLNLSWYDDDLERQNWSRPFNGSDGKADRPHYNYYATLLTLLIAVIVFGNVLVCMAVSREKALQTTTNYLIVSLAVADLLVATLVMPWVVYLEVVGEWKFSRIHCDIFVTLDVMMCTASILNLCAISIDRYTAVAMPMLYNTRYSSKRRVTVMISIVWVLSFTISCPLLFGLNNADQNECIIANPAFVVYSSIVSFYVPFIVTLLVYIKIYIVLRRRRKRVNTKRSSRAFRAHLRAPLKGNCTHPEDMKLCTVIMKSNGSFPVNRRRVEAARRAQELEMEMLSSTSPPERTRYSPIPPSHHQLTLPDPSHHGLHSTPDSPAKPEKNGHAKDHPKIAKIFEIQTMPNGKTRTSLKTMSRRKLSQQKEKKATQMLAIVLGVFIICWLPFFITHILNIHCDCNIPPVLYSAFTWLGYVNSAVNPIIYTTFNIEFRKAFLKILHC
How it was run: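 HEK293 cells stably expressing DRD2 were cultured 24 h at 37 C, then given Ro20-1724 (0.1 mM final) and compounds for 10 min at room temperature. NKH477 (200nM) was then added for 30 min. cAMP was read by HTRF.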

[20] = molecular target: D(2) dopamine receptor (Homo sapiens) (UniProt P14416); assay: Dopamine D2 receptor (DRD2) small molecule antagonists, cell-based qHTS assay (AID 1963595; active means well fitted inhibition curve with a large enough effect in the signal ratio in the repeat runs, with a control signal flat; the % refers to the signal ratio)
How it was run: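 DRD2-HEK293; 0.1 mM Ro20-1724; cpd 10 min RT; NKH477 200 nM + quinpirole 12 nM, 30 min RT; HTRF cAMP (cAMP-d2/anti-cAMP cryptate), 665/620 nm ratio after 1 h.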

Row | Compound | Potency [1] | Potency [2] | Potency [3] | Potency [4] | Potency [5] | Potency [6] | Potency [7] | Potency [8] | Potency [9] | Potency [10] | Potency [11] | Potency [12] | Potency [13] | Potency [14] | Potency [15] | Potency [16] | Potency [17] | Potency [18] | Potency [19] | Potency [20]
1 | O=[N+]([O-])c1ccccc1C(F)(F)F | inactive | inactive | inactive | inactive | inactive | inactive | inactive | inactive | inactive | inactive | inactive | inactive | inactive | inactive | inactive | inactive | inactive | inactive | inactive | inactive
2 | COc1ccc(C(=O)c2ccccc2)c(O)c1 | inactive | inactive and 54.5 µM (active) | inactive | inactive | inactive | inactive | inactive | inactive | inactive | inactive | inactive | inactive | inactive | inactive |  |  | inactive | inactive | inactive | inactive
3 | O=C(Cl)c1c(Cl)c(Cl)c(C(=O)Cl)c(Cl)c1Cl | inactive | inactive | inactive | inactive | inactive | inactive | inactive | inactive | inactive | inactive | inactive | inactive |  | inactive | inactive | inactive | inactive | inactive | inactive | inactive
4 | CN(C)C(=O)Nc1ccc(Cl)c(Cl)c1 | inactive | inactive | inactive | inactive | inactive | inactive | inactive | inactive | inactive | inactive | inactive | inactive | inactive |  | inactive | inactive | inactive | inactive | inactive | inactive
5 | Nc1ccc(Nc2ccccc2)cc1 | inactive | 53.9 µM (active) and inactive and 30.6 µM (active) | inactive | inactive | inactive | inactive | inactive | inactive | inactive | inactive | inactive | inactive and 3.75 µM (active) | 7.68 µM (active) and 24.6 µM (active) and 3.89 µM (active) |  | inactive | inactive |  |  |  | 
6 | Nc1ccn([C@H]2CC[C@@H](CO)O2)c(=O)n1 | inactive | inactive | inactive | inactive | inactive | inactive | inactive | inactive | inactive | inactive | inactive | inactive | inactive | inactive | inactive |  | inactive | inactive | inactive | inactive
7 | C=CCCCCCCCCCC | inactive | inactive | inactive | inactive | inactive | inactive | inactive | inactive | inactive | inactive | inactive | inactive | inactive | inactive |  | inactive |  |  | inactive | inactive
